Assay results published in PubChem BioAssay (NCI).
Compounds without any hit were thinned out: in the full panel of roughly 79,000, 15% have a hit. Unmarked numbers belong to inactive results. Calls of active or inactive are those of the source. Cut-off read from the data, not from the text of the source: active = growth inhibition above about 70%; inactive = the rest.

What was measured:
[1] = NCI Yeast Anticancer Drug Screen. Data for the rad52 strain (AID 147);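 note: 0% = growth of vehicle-treated control cultures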; settings: S. cerevisiae rad52 mutant growth inhibition, hits give high values
Procedure, shortened: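 Vehicle-treated cultures served as the reference for growth inhibition of compound-exposed yeast bearing a DNA repair mutation.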

[2] = NCI Yeast Anticancer Drug Screen. Data for the wt1 strain (AID 149);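 note: 0% = growth of vehicle-treated wt1 cultures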; settings: S. cerevisiae wt1 strain (SPY 50644) growth inhibition, hits give high values
Procedure, shortened: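 Each compound is tested on wt1 yeast and the loss of growth versus vehicle gives the inhibition value.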

[3] = NCI Yeast Anticancer Drug Screen. Data for the rad50EPP+ strain (AID 151);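 note: 0% = growth of vehicle-treated control cultures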; settings: S. cerevisiae rad50 mutant strain, hits give high values
Procedure, shortened: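 In this screen, rad50EPP+ yeast were exposed to compounds. Growth inhibition was scored against vehicle-treated controls.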

[4] = NCI Yeast Anticancer Drug Screen. Data for the mgt1 strain (AID 153); settings: S. cerevisiae mgt1 mutant growth inhibition, hits give high values
Procedure, shortened: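 mgt1 strain exposed; growth vs vehicle control recorded as inhibition.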

[5] = NCI Yeast Anticancer Drug Screen. Data for the rad50 strain (AID 155);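 note: 0% = growth of vehicle-only cultures of the same strain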; settings: S. cerevisiae rad50 strain growth inhibition, hits give high values
Procedure, shortened: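 Vehicle-treated cultures provide the reference for the growth inhibition reported for compound-exposed, repair-deficient yeast.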

[6] = NCI Yeast Anticancer Drug Screen. Data for the mec2-1 strain (AID 157); settings: S. cerevisiae mec2-1 strain, hits give high values
Procedure, shortened: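 Vehicle-treated cultures served as reference for growth inhibition of compound-exposed mec2-1 yeast.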

[7] = NCI Yeast Anticancer Drug Screen. Data for the rad14 strain (AID 159);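 note: 0% = growth of vehicle-treated control cultures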; settings: S. cerevisiae rad14 strain growth inhibition, hits give high values
Procedure, shortened: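 Inhibition of growth is reported for a repair-deficient yeast mutant following compound treatment, calculated relative to cultures that received vehicle.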

[8] = NCI Yeast Anticancer Drug Screen. Data for the sgs1 mgt1 strain (AID 161);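 note: 0% = growth of cultures given vehicle only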; settings: S. cerevisiae sgs1 mgt1 strain, hits give high values
Procedure, shortened: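 Mutant yeast exposed to compound; growth scored against vehicle-only wells.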

[9] = NCI Yeast Anticancer Drug Screen. Data for the CLN2oe strain (AID 163);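 note: 0% = growth of vehicle-only control cultures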; settings: S. cerevisiae CLN2oe strain, hits give high values
Procedure, shortened: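 Inhibition relative to vehicle-treated yeast is reported. Cells: strain with genetic alteration in cell-cycle control, grown with compound.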

[10] = NCI Yeast Anticancer Drug Screen. Data for the cln2 rad14 strain (AID 165);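 note: 0% = growth equal to vehicle treated cultures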; settings: S. cerevisiae cln2 rad14 strain, hits give high values
Procedure, shortened: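 Each compound was tested on cln2 rad14 yeast. Inhibition of growth was calculated against vehicle-exposed controls.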

[11] = NCI Yeast Anticancer Drug Screen. Data for the bub3 strain (AID 167); settings: S. cerevisiae bub3 mutant strain, hits give high values
Procedure, shortened: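 Mutant yeast screening strain plus compound; vehicle-treated cultures serve as the 0% inhibition reference.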

[12] = NCI Yeast Anticancer Drug Screen. Data for the wt2 strain (AID 169); settings: S. cerevisiae wt2 strain growth inhibition, hits give high values
Procedure, shortened: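 Inhibition of yeast growth was determined after compound treatment, normalised to controls receiving only vehicle.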

[13] = NCI Yeast Anticancer Drug Screen. Data for the mlh1 strain (AID 171);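 note: 0% = growth of vehicle-treated control cultures of the same strain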; settings: S. cerevisiae mlh1 strain growth inhibition, hits give high values
Procedure, shortened: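 Vehicle-normalised growth inhibition of a repair- or checkpoint-altered yeast strain following compound treatment.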

[14] = NCI Yeast Anticancer Drug Screen. Data for the sgs1 strain (AID 173);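 note: 0% = growth of vehicle-only control cultures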; settings: S. cerevisiae sgs1 mutant, hits give high values
Procedure, shortened: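 Screen format: yeast with repair or checkpoint alterations, compound exposure, growth read relative to vehicle.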

[15] = NCI Yeast Anticancer Drug Screen. Data for the mlh1 rad18 strain (AID 175); settings: S. cerevisiae mlh1 rad18 strain growth inhibition, hits give high values
Procedure, shortened: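 Vehicle-treated cultures served as the reference for growth inhibition in a yeast strain carrying DNA damage repair alterations exposed to each compound.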

[16] = NCI Yeast Anticancer Drug Screen. Data for the rad18 strain (AID 177); settings: S. cerevisiae rad18 mutant growth inhibition, hits give high values
Procedure, shortened: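 Test articles were incubated with altered yeast defective in DNA damage repair. Results are given as inhibition of growth versus vehicle.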

[17] = at 5.0 µM (retest, dose inferred, filed as 0.5)
[18] = at 50.0 µM (retest, dose inferred, filed as 5.0)

COC(=O)c1ccc([N+](=O)[O-])c(O)c1
growth inhibition ([1]; at 1.2 µM): -5%
growth inhibition ([1]; at 3.7 µM): -3%
growth inhibition ([1]; at 11.0 µM): 17%
growth inhibition ([1]; at 33.0 µM): 49%
growth inhibition ([1]; at 100.0 µM): 98% (active)
growth inhibition ([2]; at 1.2 µM): -12%
growth inhibition ([2]; at 3.7 µM): -10%
growth inhibition ([2]; at 11.0 µM): 3%
growth inhibition ([2]; at 33.0 µM): 28%
growth inhibition ([2]; at 100.0 µM): 98% (active)
growth inhibition ([3]; at 1.2 µM): -3%
growth inhibition ([3]; at 3.7 µM): -25%
growth inhibition ([3]; at 11.0 µM): 3%
growth inhibition ([3]; at 33.0 µM): 76% (active)
growth inhibition ([3]; at 100.0 µM): 99% (active)
growth inhibition ([4]; at 1.2 µM): -15%
growth inhibition ([4]; at 3.7 µM): -13%
growth inhibition ([4]; at 11.0 µM): -4%
growth inhibition ([4]; at 33.0 µM): 44%
growth inhibition ([4]; at 100.0 µM): 98% (active)
growth inhibition ([5]; at 1.2 µM): -5%
growth inhibition ([5]; at 3.7 µM): -28%
growth inhibition [5, 17]: 2%
growth inhibition ([5]; at 11.0 µM): -17%
growth inhibition ([5]; at 33.0 µM): 37%
growth inhibition [5, 18]: 65%
growth inhibition ([5]; at 50.0 µM): 77.5% (active)
growth inhibition ([5]; at 100.0 µM): 97% (active)
growth inhibition ([6]; at 1.2 µM): -26%
growth inhibition ([6]; at 3.7 µM): -23%
growth inhibition [6, 17]: -7%
growth inhibition ([6]; at 11.0 µM): -4%
growth inhibition ([6]; at 33.0 µM): 35%
growth inhibition [6, 18]: 75% (active)
growth inhibition ([6]; at 50.0 µM): 85% (active)
growth inhibition ([6]; at 100.0 µM): 99% (active)
growth inhibition ([7]; at 1.2 µM): -16%
growth inhibition ([7]; at 3.7 µM): -13%
growth inhibition ([7]; at 11.0 µM): -7%
growth inhibition ([7]; at 33.0 µM): 27%
growth inhibition ([7]; at 100.0 µM): 98% (active)
growth inhibition [8, 17]: 5%
growth inhibition [8, 18]: 4%
growth inhibition ([8]; at 50.0 µM): 89.7% (active)
growth inhibition ([9]; at 1.2 µM): -6%
growth inhibition ([9]; at 3.7 µM): 1%
growth inhibition ([9]; at 11.0 µM): 1%
growth inhibition ([9]; at 33.0 µM): 35%
growth inhibition ([9]; at 100.0 µM): 98% (active)
growth inhibition [10, 17]: -2%
growth inhibition [10, 18]: 65%
growth inhibition ([10]; at 50.0 µM): 58.3%
growth inhibition ([11]; at 1.2 µM): -22%
growth inhibition ([11]; at 3.7 µM): -31%
growth inhibition [11, 17]: -7%
growth inhibition ([11]; at 11.0 µM): -20%
growth inhibition ([11]; at 33.0 µM): 6%
growth inhibition [11, 18]: 56%
growth inhibition ([11]; at 50.0 µM): 78.9% (active)
growth inhibition ([11]; at 100.0 µM): 99% (active)
growth inhibition ([12]; at 1.2 µM): 3%
growth inhibition ([12]; at 3.7 µM): 7%
growth inhibition ([12]; at 11.0 µM): 4%
growth inhibition ([12]; at 33.0 µM): 63%
growth inhibition ([12]; at 100.0 µM): 99% (active)
growth inhibition ([13]; at 1.2 µM): -4%
growth inhibition ([13]; at 3.7 µM): -1%
growth inhibition ([13]; at 11.0 µM): 7%
growth inhibition ([13]; at 33.0 µM): 67%
growth inhibition ([13]; at 100.0 µM): 99% (active)
growth inhibition ([14]; at 1.2 µM): 22%
growth inhibition ([14]; at 3.7 µM): 32%
growth inhibition ([14]; at 11.0 µM): 21%
growth inhibition ([14]; at 33.0 µM): 81% (active)
growth inhibition ([14]; at 100.0 µM): 98% (active)
growth inhibition [15, 17]: -28%
growth inhibition [15, 18]: 88% (active)
growth inhibition ([15]; at 50.0 µM): 72.9% (active)
growth inhibition ([16]; at 1.2 µM): -9%
growth inhibition ([16]; at 3.7 µM): -2%
growth inhibition ([16]; at 11.0 µM): 8%
growth inhibition ([16]; at 33.0 µM): 52%
growth inhibition ([16]; at 100.0 µM): 98% (active)

O=C(Nc1ccccc1)OCCc1ccc(Cl)c(Cl)c1
growth inhibition ([1]; at 1.2 µM): 0%
growth inhibition ([1]; at 3.7 µM): 10%
growth inhibition ([1]; at 11.0 µM): 20%
growth inhibition ([1]; at 33.0 µM): 20%
growth inhibition ([1]; at 100.0 µM): 52%
growth inhibition ([2]; at 1.2 µM): -4%
growth inhibition ([2]; at 3.7 µM): -7%
growth inhibition ([2]; at 11.0 µM): -9%
growth inhibition ([2]; at 33.0 µM): 16%
growth inhibition ([2]; at 100.0 µM): 8%
growth inhibition ([3]; at 1.2 µM): 7%
growth inhibition ([3]; at 3.7 µM): 26%
growth inhibition ([3]; at 11.0 µM): 39%
growth inhibition ([3]; at 33.0 µM): 29%
growth inhibition ([3]; at 100.0 µM): 30%
growth inhibition ([4]; at 1.2 µM): -4%
growth inhibition ([4]; at 3.7 µM): -4%
growth inhibition ([4]; at 11.0 µM): 7%
growth inhibition ([4]; at 33.0 µM): 14%
growth inhibition ([4]; at 100.0 µM): 37%
growth inhibition ([5]; at 1.2 µM): -2%
growth inhibition ([5]; at 3.7 µM): 13%
growth inhibition [5, 17]: 0%
growth inhibition ([5]; at 11.0 µM): 29%
growth inhibition ([5]; at 33.0 µM): 66%
growth inhibition [5, 18]: 74% (active)
growth inhibition ([5]; at 50.0 µM): 86.7% (active)
growth inhibition ([5]; at 100.0 µM): 51%
growth inhibition ([6]; at 1.2 µM): -3%
growth inhibition ([6]; at 3.7 µM): -4%
growth inhibition [6, 17]: 0%
growth inhibition ([6]; at 11.0 µM): -3%
growth inhibition ([6]; at 33.0 µM): 20%
growth inhibition [6, 18]: 65%
growth inhibition ([6]; at 50.0 µM): 95.3% (active)
growth inhibition ([6]; at 100.0 µM): 47%
growth inhibition ([7]; at 1.2 µM): -5%
growth inhibition ([7]; at 3.7 µM): 1%
growth inhibition ([7]; at 11.0 µM): 15%
growth inhibition ([7]; at 33.0 µM): 31%
growth inhibition ([7]; at 100.0 µM): 53%
growth inhibition [8, 17]: 8%
growth inhibition [8, 18]: 54%
growth inhibition ([8]; at 50.0 µM): 75.8% (active)
growth inhibition ([9]; at 1.2 µM): -8%
growth inhibition ([9]; at 3.7 µM): -4%
growth inhibition ([9]; at 11.0 µM): 26%
growth inhibition ([9]; at 33.0 µM): 53%
growth inhibition ([9]; at 100.0 µM): 58%
growth inhibition [10, 17]: -8%
growth inhibition [10, 18]: 85% (active)
growth inhibition ([10]; at 50.0 µM): 86% (active)
growth inhibition ([11]; at 1.2 µM): -1%
growth inhibition ([11]; at 3.7 µM): 2%
growth inhibition [11, 17]: 6%
growth inhibition ([11]; at 11.0 µM): 37%
growth inhibition ([11]; at 33.0 µM): 75% (active)
growth inhibition [11, 18]: 83% (active)
growth inhibition ([11]; at 50.0 µM): 90.2% (active)
growth inhibition ([11]; at 100.0 µM): 52%
growth inhibition ([12]; at 1.2 µM): -7%
growth inhibition ([12]; at 3.7 µM): -6%
growth inhibition ([12]; at 11.0 µM): 5%
growth inhibition ([12]; at 33.0 µM): 24%
growth inhibition ([12]; at 100.0 µM): 8%
growth inhibition ([13]; at 1.2 µM): -3%
growth inhibition ([13]; at 3.7 µM): 2%
growth inhibition ([13]; at 11.0 µM): 22%
growth inhibition ([13]; at 33.0 µM): 46%
growth inhibition ([13]; at 100.0 µM): 46%
growth inhibition [15, 17]: 1%
growth inhibition [15, 18]: 60%
growth inhibition ([15]; at 50.0 µM): 58.9%
growth inhibition ([16]; at 1.2 µM): -4%
growth inhibition ([16]; at 3.7 µM): 7%
growth inhibition ([16]; at 11.0 µM): 17%
growth inhibition ([16]; at 33.0 µM): 45%
growth inhibition ([16]; at 100.0 µM): 53%
